Records with an inconclusive call do not appear. Where a structure was tested more than once in an assay, its records may differ in their call. The source made the active and inactive calls. Rule for the calls: active = hit-call score of the fitted dose curve at least 0.9, where 1 is the maximum; inconclusive = response in the unintended direction; inactive = score below 0.9.

For this assay, the system named is frog Estrogen Receptor (ER), gene 398734. Put plainly: ATG_frER1_XSP2: Attagene TRANS-FACTORIAL Multi-Species (XSP2) HepG2 Assay for frog Estrogen Receptor (ER) (AID 2283821).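 Note: hits raise reporter mRNA above DMSO baseline so potency means agonist or activator.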 The protocol:
ATG_XSP2_multi-species_TRANS is a cell-based, multiplexed assay created by modifying the existing Attagene TRANS-FACTORIAL system to include a panel of nuclear receptors from some or all the following species: human (Homo sapiens), mouse (Mus musculus), frog (Xenopus laevis), zebrafish (Danio rerio), chicken (Gallus gallus), and turtle (Chrysemys picta). The ECOTOX-FACTORIAL format uses HepG2, a human liver cell line, with measurements taken at 24 hours after chemical dosing in a 24-well plate. Xsp2 included 3 nM 6-alpha-fluorotestosterone and 1.5 nM norgestrel to stimulate the androgen receptor.ATG_frER1_XSP2 is one of 29 assay components measured or calculated from the ATG_XSP2_multi-species_TRANS assay. It is designed to make measurements of mRNA induction, a form of inducible reporter, as detected with fluorescence intensity signals by Reverse transcription polymerase chain reaction (RT-PCR) and Capillary electrophoresis technology.The assay endpoint ATG_frER1_XSP2 was analyzed in the positive analysis fitting direction relative to DMSO as the negative control and baseline of activity. Using a type of inducible reporter, measures of mRNA for gain-of-signal activity can be used to understand the reporter gene at the transcription factor-level as they relate to the gene ER. Furthermore, this assay endpoint can be referred to as a primary readout, because this assay has produced multiple assay endpoints where this one serves a reporter gene function. To generalize the intended target to other relatable targets, this assay endpoint is annotated to the nuclear receptor intended target family, where the subfamily is steroidal.
Human liver HepG2 cells are transiently transfected with multiple reporter transcription units (MRTUs) in 6-well plates using FuGene 6 reagent (Roche; 3 ml FuGene/1 mg DNA). The MRTU constructs are regulated by a cis-regulating element (promoter). […] A major difference between the CIS and TRANS system is that in CIS activities of endogenous TFs are measured, whereas the TRANS assay evaluates changes in activities of exogenous, chimeric NR-Gal4 proteins. […] At the end of 24 hour incubation, total RNA was isolated using TriZol reagent (Invitrogen). The isolated RNA is then reverse-transcribed using oligo(dT) primer and Mo-MLV reverse transcriptase (Invitrogen) with DNAse I (Ambion) treatment for 30 min. The one-tenth of the produced cDNA was amplified by PCR using Taq DNA polymerase (Invitrogen) and two reporter sequence-specific primers. The PCR products were fluorescently labeled by primer extension with 6-arboxyfluorescein (6-FAM) 5'-labeled reporter sequence-specific primer (2 min at 95 C, 20 s at 68 C and 10 min at 72 C) and these products were digested with 5U of HpaI (New England Biolabs) for 2h at 37 C. The fragments were purified using Qiaquick PCR columns (Qiagen), analyzed on an ABI 3130xL genetic analyzer (Applied Biosystems) with peak positions identified by using a set of X-rhodamine (ROX)-labeled MapMarker1000 molecular weight standards (BioVentures). The raw capillary electrophoresis data was processed using Attagraph software (Attagene).
For `CN(C)C(=O)Nc1ccc(Cl)c(Cl)c1`, the call was inactive and the AC50 is 19.6 µM (active).
On the same counts, the results for `N[C@@H](Cc1cc(I)c(Oc2ccc(O)c(I)c2)c(I)c1)C(=O)O` are “inactive” and 3.68 µM (active).
As to `CC1(C)C(C=C(Cl)Cl)C1C(=O)OCc1cccc(Oc2ccccc2)c1` (configuration not stated), the molecule was classed as inactive.
As to `CC(C)CCCCCCc1ccc(O)cc1`, the AC50 is 0.75 µM (active).
Regarding `Oc1ccc(C(c2ccc(O)cc2)C(Cl)(Cl)Cl)cc1`, the outcome was inactive.
`CCCCC(CC)COC(=O)c1ccccc1C(=O)O` (configuration not stated): the AC50 is 4.22 µM (active).
Take `C=CCOC(Cn1ccnc1)c1ccc(Cl)cc1Cl` (configuration not stated): the result was inactive.
On to `CCN(Cc1c(F)cccc1Cl)c1c([N+](=O)[O-])cc(C(F)(F)F)cc1[N+](=O)[O-]`, for which the molecule was called inactive.
Regarding `C#C[C@]1(O)CC[C@H]2[C@@H]3CCC4=CC(=O)CC[C@@H]4[C@H]3CC[C@@]21CC`, the call was inactive and the AC50 is 0.275 µM (active).
Turning to `CCCCC(CC)CN1C(=O)C2C3C=CC(C3)C2C1=O` (configuration not stated), the outcome was inactive.
On the same count and under the same terms, to `CSC(=O)c1cccc2nnsc12` belongs “inactive”.
As to `O=C(c1ccc(O)cc1O)c1ccc(O)cc1O`, the AC50 was 1.66 µM (active).
Turning to `CC(C)(c1ccc(O)cc1)c1ccc(O)cc1`, the AC50 is 2.64 µM (active).
Regarding `CC(=O)S[C@@H]1CC2=CC(=O)CC[C@]2(C)[C@H]2CC[C@@]3(C)[C@@H](CC[C@@]34CCC(=O)O4)[C@H]12`, the molecule was classed as inactive.

For orientation: AC50 means the midpoint of the concentration-response curve, whichever way the signal moves.

The values are drawn from PubChem BioAssay (EPA / NIEHS).
